What was measured:
[1] = target: Tyrosine-protein kinase SYK (Homo sapiens) (UniProt P43405); details: at 1 µM
[2] = target: T1, Tyrosine-protein kinase Tec (Homo sapiens) (UniProt P42680); details: at 0.1 µM
T1 sequence (whole entry): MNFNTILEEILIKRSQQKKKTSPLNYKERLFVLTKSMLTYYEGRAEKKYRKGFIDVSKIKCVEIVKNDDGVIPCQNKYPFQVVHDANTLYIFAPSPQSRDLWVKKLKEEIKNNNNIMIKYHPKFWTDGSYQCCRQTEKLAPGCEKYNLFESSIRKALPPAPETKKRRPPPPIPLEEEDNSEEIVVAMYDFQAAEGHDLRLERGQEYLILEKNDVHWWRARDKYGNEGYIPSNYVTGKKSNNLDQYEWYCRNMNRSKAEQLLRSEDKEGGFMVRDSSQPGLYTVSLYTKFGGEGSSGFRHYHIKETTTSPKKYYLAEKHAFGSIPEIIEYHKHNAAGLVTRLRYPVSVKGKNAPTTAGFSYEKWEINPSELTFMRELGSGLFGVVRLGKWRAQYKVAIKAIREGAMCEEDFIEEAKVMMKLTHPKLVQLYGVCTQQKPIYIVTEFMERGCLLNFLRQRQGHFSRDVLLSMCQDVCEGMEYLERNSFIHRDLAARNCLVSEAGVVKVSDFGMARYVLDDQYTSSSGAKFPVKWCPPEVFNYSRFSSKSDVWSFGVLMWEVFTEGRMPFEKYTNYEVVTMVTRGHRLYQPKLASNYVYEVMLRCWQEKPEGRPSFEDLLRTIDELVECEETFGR

[3] = target: T1, Tyrosine-protein kinase Tec (Homo sapiens); details: at 1 µM
[4] = target: Angiopoietin-1 receptor (Homo sapiens) (UniProt Q02763); details: at 0.1 µM
[5] = target: Angiopoietin-1 receptor (Homo sapiens) (UniProt Q02763); details: at 1 µM
[6] = target: T2, Non-receptor tyrosine-protein kinase TNK1 (Homo sapiens) (UniProt Q13470); details: at 0.1 µM
T2 sequence (whole entry): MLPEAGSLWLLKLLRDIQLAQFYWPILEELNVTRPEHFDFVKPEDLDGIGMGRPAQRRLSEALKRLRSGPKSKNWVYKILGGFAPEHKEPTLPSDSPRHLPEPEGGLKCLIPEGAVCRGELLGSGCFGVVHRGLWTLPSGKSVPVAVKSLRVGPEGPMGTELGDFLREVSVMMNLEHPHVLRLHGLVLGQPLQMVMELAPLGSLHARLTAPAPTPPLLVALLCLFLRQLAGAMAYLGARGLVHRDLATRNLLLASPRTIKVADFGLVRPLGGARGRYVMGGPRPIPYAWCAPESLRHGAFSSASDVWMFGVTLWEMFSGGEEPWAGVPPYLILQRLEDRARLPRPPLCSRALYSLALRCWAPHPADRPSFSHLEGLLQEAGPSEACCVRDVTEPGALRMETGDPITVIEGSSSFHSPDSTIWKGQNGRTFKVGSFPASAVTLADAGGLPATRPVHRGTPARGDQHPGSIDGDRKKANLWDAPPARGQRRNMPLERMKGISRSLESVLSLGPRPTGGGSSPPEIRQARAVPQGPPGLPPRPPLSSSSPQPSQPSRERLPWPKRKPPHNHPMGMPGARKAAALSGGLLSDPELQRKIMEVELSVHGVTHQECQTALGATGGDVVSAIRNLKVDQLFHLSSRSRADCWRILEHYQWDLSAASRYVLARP

[7] = target: T2, Non-receptor tyrosine-protein kinase TNK1 (Homo sapiens); details: at 1 µM
[8] = target: Activated CDC42 kinase 1 (Homo sapiens) (UniProt Q07912); details: at 0.1 µM
[9] = target: Activated CDC42 kinase 1 (Homo sapiens) (UniProt Q07912); details: at 1 µM
[10] = target: High affinity nerve growth factor receptor (Homo sapiens) (UniProt P04629); details: at 0.1 µM
[11] = target: High affinity nerve growth factor receptor (Homo sapiens) (UniProt P04629); details: at 1 µM
[12] = target: BDNF/NT-3 growth factors receptor (Homo sapiens) (UniProt Q16620); details: at 0.1 µM
[13] = target: BDNF/NT-3 growth factors receptor (Homo sapiens) (UniProt Q16620); details: at 1 µM
[14] = target: NT-3 growth factor receptor (Homo sapiens) (UniProt Q16288); details: at 0.1 µM
[15] = target: NT-3 growth factor receptor (Homo sapiens) (UniProt Q16288); details: at 1 µM
[16] = target: T3, Tyrosine-protein kinase TXK (Homo sapiens) (UniProt P42681); details: at 0.1 µM
T3 sequence (whole entry): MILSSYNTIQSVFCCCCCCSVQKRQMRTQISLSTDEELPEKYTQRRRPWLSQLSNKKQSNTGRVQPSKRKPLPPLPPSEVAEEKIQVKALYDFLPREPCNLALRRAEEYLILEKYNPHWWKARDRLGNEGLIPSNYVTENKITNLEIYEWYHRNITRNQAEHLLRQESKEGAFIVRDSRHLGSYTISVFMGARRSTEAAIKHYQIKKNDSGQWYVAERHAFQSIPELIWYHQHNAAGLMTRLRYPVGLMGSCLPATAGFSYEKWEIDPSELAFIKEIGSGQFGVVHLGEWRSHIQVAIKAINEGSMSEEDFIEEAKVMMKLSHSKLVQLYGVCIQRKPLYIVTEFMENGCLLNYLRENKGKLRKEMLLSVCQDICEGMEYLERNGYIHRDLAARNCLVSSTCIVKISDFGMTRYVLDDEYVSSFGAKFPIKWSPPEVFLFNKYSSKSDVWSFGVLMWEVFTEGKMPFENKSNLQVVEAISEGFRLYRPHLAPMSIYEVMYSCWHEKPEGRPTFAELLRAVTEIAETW

[17] = target: T3, Tyrosine-protein kinase TXK (Homo sapiens); details: at 1 µM
[18] = target: Non-receptor tyrosine-protein kinase TYK2 (Homo sapiens) (UniProt P29597); details: at 0.1 µM;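 note: each value is a mean of the inhibition readings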
[19] = target: T4, Dual specificity protein kinase TTK (Homo sapiens) (UniProt P33981); details: at 1 µM;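 note: reported figures are mean TTK inhibition at 1 µM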
T4 sequence (whole entry): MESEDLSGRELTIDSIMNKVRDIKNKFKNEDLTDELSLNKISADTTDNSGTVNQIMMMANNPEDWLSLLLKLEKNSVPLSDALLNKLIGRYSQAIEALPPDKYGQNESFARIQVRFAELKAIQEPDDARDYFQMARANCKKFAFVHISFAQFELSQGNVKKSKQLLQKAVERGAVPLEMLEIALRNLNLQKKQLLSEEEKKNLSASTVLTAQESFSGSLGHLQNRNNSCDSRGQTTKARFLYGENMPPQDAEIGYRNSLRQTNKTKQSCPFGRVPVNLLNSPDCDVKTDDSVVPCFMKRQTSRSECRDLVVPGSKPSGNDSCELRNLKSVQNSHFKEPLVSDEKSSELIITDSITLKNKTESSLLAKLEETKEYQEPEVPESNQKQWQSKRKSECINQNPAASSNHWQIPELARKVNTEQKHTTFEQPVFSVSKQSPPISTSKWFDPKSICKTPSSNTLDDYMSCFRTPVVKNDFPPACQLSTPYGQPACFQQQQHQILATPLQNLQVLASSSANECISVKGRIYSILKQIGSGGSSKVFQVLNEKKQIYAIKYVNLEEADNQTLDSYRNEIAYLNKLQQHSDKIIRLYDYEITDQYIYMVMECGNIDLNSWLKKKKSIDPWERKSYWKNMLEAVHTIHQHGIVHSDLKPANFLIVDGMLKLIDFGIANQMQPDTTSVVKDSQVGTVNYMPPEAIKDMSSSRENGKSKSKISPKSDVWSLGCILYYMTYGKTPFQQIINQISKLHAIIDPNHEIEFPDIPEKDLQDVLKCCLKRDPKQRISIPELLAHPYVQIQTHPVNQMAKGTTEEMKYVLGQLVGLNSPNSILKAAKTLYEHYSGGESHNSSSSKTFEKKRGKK

[20] = target: T5, Aurora kinase A (Homo sapiens) (UniProt O14965); details: at 0.1 µM;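 note: each reported value is a mean percent inhibition of Aurora-A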
T5 sequence (whole entry): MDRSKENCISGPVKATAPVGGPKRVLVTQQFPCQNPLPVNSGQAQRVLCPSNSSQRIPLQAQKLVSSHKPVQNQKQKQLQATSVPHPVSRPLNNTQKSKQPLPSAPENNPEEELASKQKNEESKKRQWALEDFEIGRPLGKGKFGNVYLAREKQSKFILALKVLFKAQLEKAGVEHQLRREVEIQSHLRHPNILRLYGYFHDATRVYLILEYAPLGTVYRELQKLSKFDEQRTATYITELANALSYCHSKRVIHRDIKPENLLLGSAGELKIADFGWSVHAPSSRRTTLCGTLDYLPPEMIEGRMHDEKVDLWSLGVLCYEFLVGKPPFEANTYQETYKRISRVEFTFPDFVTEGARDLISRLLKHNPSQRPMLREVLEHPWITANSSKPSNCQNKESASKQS

NT-3 growth factor receptor (Homo sapiens), sequence (Q16288 32-839 limits assumed): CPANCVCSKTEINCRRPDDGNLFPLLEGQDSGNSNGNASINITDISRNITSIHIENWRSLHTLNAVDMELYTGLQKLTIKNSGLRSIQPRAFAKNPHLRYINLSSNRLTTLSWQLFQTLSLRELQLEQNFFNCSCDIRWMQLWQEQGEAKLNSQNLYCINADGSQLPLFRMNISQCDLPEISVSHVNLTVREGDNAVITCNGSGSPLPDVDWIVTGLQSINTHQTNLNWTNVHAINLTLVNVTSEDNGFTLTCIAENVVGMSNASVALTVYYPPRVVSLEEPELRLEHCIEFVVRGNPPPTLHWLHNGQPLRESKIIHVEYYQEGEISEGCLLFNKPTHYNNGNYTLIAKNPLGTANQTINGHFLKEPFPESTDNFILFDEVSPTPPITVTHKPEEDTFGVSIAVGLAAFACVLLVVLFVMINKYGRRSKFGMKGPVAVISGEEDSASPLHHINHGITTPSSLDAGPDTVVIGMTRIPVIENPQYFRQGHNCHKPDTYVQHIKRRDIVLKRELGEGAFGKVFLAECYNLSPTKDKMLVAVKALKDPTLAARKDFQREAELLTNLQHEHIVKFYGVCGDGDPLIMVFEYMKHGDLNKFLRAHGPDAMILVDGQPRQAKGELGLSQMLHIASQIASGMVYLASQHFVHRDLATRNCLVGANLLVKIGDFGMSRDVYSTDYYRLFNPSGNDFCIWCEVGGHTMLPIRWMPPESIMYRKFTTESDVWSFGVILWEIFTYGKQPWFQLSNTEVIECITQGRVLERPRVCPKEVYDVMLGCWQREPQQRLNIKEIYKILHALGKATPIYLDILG
BDNF/NT-3 growth factors receptor (Homo sapiens), sequence (Q16620 32-822 limits assumed): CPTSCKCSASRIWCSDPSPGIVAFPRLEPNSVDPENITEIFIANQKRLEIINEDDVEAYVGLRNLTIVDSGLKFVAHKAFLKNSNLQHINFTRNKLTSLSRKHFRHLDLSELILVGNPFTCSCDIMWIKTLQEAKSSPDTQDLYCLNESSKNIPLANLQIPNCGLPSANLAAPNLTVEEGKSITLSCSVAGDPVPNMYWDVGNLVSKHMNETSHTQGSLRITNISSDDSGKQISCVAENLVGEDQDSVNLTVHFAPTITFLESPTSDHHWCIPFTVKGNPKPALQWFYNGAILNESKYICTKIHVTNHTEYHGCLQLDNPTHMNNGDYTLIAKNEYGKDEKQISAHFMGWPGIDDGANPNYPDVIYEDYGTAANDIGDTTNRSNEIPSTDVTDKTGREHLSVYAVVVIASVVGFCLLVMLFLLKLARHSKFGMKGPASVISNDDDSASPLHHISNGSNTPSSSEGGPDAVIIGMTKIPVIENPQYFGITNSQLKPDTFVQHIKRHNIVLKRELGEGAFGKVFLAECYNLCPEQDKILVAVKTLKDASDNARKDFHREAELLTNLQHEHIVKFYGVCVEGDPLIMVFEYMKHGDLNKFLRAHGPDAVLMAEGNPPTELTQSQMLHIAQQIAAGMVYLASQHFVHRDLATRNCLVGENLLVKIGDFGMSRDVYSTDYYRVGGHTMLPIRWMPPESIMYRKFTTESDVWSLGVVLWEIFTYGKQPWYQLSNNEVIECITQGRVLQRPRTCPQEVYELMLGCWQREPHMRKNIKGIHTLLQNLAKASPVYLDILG
Activated CDC42 kinase 1 (Homo sapiens), sequence (Q07912 whole entry, looked up): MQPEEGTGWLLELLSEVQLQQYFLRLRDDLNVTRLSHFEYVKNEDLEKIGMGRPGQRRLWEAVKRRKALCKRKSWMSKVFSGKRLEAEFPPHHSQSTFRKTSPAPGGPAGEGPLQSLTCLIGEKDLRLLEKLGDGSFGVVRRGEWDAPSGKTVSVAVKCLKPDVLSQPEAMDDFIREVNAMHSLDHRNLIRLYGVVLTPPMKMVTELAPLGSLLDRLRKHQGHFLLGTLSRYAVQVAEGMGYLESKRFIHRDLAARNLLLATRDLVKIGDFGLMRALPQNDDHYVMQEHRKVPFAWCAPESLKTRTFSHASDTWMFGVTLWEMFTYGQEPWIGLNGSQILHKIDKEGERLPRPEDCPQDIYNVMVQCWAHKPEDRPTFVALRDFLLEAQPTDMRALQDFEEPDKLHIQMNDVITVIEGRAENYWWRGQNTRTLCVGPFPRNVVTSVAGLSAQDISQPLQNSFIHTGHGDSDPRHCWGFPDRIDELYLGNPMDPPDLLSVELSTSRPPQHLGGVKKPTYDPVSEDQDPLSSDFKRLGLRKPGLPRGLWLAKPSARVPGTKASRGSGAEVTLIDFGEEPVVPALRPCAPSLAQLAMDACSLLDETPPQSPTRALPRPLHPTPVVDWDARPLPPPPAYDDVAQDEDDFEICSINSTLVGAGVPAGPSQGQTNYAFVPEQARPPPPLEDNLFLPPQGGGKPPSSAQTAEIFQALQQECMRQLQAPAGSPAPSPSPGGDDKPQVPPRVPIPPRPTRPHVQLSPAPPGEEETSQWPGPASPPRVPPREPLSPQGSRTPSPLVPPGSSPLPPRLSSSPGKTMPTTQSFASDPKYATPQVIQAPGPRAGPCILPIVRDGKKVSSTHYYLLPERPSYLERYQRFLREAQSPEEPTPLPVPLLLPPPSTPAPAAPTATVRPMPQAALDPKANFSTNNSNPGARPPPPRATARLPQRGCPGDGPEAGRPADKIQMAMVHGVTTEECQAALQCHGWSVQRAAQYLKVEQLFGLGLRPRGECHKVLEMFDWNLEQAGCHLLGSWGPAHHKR
High affinity nerve growth factor receptor (Homo sapiens), sequence (P04629 33-796 limits assumed): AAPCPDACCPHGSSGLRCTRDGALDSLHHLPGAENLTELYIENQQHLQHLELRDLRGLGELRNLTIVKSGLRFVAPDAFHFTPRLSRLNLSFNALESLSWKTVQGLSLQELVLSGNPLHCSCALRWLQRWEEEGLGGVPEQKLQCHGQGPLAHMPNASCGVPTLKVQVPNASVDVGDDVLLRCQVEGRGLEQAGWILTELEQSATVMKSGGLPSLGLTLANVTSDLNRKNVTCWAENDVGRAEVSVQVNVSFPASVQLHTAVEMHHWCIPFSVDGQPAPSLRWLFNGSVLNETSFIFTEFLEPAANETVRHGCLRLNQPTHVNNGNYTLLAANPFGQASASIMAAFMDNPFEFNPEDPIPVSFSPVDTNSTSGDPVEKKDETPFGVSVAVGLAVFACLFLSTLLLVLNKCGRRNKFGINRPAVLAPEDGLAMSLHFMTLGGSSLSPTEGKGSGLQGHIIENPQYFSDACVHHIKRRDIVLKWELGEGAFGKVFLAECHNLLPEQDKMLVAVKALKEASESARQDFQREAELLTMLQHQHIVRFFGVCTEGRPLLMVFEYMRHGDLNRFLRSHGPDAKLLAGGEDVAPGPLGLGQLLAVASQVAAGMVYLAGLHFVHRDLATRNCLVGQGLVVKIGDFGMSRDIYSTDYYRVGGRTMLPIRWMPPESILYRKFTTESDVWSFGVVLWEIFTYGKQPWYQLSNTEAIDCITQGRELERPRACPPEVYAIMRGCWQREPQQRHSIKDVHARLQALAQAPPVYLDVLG
Non-receptor tyrosine-protein kinase TYK2 (Homo sapiens), sequence (P29597 whole entry): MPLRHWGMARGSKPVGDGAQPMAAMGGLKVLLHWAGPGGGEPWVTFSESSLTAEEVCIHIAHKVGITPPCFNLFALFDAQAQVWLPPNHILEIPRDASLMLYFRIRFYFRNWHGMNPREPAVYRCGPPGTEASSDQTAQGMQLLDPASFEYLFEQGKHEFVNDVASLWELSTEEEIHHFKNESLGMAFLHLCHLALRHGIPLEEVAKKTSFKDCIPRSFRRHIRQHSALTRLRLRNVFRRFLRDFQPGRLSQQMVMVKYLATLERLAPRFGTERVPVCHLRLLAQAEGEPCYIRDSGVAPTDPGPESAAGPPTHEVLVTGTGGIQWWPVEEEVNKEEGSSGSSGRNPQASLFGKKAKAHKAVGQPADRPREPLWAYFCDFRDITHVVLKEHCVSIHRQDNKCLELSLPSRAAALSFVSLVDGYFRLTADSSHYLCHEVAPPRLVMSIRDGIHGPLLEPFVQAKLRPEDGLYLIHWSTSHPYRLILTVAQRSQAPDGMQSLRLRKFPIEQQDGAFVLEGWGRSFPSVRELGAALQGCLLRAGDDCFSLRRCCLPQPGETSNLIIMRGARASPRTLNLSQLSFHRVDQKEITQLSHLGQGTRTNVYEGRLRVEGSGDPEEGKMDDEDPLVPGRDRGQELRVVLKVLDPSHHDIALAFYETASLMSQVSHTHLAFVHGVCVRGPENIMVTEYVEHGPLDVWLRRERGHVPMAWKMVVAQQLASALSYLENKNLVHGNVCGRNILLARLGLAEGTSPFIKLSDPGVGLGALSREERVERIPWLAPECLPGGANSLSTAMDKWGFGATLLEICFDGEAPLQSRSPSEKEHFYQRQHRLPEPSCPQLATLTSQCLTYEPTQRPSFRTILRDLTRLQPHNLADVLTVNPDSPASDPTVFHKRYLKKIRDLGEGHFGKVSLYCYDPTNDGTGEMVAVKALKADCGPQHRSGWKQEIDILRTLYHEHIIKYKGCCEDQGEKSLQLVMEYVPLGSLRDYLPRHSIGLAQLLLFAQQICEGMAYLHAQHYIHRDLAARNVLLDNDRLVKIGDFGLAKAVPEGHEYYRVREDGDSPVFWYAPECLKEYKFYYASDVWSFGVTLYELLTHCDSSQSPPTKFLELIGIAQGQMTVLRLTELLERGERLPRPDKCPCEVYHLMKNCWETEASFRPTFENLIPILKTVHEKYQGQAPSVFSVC

SMILES	inhibition [1] [%]	inhibition [2] [%]	inhibition [3] [%]	inhibition [4] [%]	inhibition [5] [%]	inhibition [6] [%]	inhibition [7] [%]	inhibition [8] [%]	inhibition [9] [%]	inhibition [10] [%]	inhibition [11] [%]	inhibition [12] [%]	inhibition [13] [%]	inhibition [14] [%]	inhibition [15] [%]	inhibition [16] [%]	inhibition [17] [%]	inhibition [18] [%]	inhibition [19] [%]	inhibition [20] [%]
CS(=O)(=O)CCNCc1nc(-c2ccc3ncnc(Nc4ccc(OCc5cccc(C(F)(F)F)c5)cc4)c3c2)cs1	2.72	4.74	5.07	5.84	6.51	0.85	2.82	0.72	3.3	0.13	5.08	2.33	12.1	1.39	7.81	6.88	5.83	-3.62	2.16	3.8
N#Cc1cccc(Nc2nccc(-c3cnn4ncccc34)n2)c1	53.2	8.87	39.3	3.66	18.6	11.9	52.3	2.35	11.7	15.4	65.7	24.3	75.3	28.2	87.5	5.32	24.4	-4.17	35	11.3
COc1cc2ncn(-c3cc(OCc4ccccc4S(C)(=O)=O)c(C#N)s3)c2cc1OC	-2.95	7.94	35.5	5.63	14.6	38.6	77.9	6.02	38	5.48	18.8	15	57.2	12.9	56.1	10.8	42.5	-7.35	11.1	12.4
O=C(Nc1ccc(Oc2ccc3[nH]c(NC(=O)c4ccco4)nc3c2)cc1)Nc1cc(C(F)(F)F)ccc1F	-2.67	-1.71	0.35	49.4	82.4	9.16	58.6	0.17	0.5	30.2	85.5	27.8	73.9	30.8	89.6	-1.98	-1.15	1.41	13.6	-1.76
COc1cc2ncnc(Nc3ccc(C)c(O)c3)c2cc1OC	0.27	11.1	36.6	3.58	17.7	5.34	23.8	1.4	5.7	1.85	2.17	3.65	6.25	1.67	7.05	8.65	29.5	-5.98	7.27	2.56
COc1ccc(-c2nn3ncccc3c2-c2ccnc(Nc3cccc(C(F)(F)F)c3)n2)cc1	-2.11	1.14	4.73	2.11	9.2	7.47	9.47	0.73	0.85	1.79	3.94	1.95	3.32	2.64	1.56	0.17	3.03	0.38	6.51	2.9

Reference: ChEMBL document CHEMBL1961873, “Compounds: GSK PKIS; Assays: Nanosyn kinase panel” (2012)
